Data as given in ChEMBL document CHEMBL1157539, “Thousands of chemical starting points for antimalarial lead identification” (Nature, 2010).

tested on: Plasmodium falciparum; assay: GSK_TCMDC: Inhibition of Plasmodium falciparum Dd2 in whole red blood cells, using parasite LDH activity as an index of growth. Test compounds present at 2uM; assay type: functional

First: CCc1cn2c3c(cc(C(=O)N[C@@H](Cc4cccc(F)c4)[C@H](O)CNC4CCOCC4)cc13)N(C)S(=O)(=O)CC2.O=CO
Second: COc1ccc2nccc([C@@H](O)CN3CCC(NCc4ccc5c(c4)NC(=O)CS5)CC3)c2n1.O=C(O)C(=O)O
The Inhibition of the first is higher: 97% for the first, 34% for the second.

Compared with `CCN(CCCN1CCCCC1)c1cc(C)nc(Nc2cc(C)ccc2C)n1.O=C(O)C(F)(F)F`, `COc1ccc(CN2CCC(CNC(C)c3cccc4ccccc34)CC2)cc1.O=C(O)C(F)(F)F` (configuration not stated) is lower in Inhibition: 42% for the first, 26% for the second.

First: Cl.Cl.N=C(N)Nc1ccc(Cc2ccc(NC(=N)N)cc2)cc1
Second: CC(=O)Nc1ccc(CN(Cc2cccc(OC(C)(C)C)c2)Cc2ccc3c(c2)OCCO3)cc1
The Inhibition of the first is lower: 94% for the first, 96% for the second.

Compared with `Cc1cc(C)nc(-n2[nH]c(C)c(Cc3ccc(C(C)(C)C)cc3)c2=O)n1`, `COc1cc(Cc2cnc(N)nc2N)ccc1Oc1ccc(N)cc1` is lower in Inhibition: 61% for the first, 0% for the second.

First: C[C@H](NC(=O)C1CCCC1)C(=O)Nc1ccc(-c2ccc(-c3nc4cc(C(F)(F)F)ccc4[nH]3)cc2)cc1
Second: FC(F)(F)c1ccc2[nH]c(-c3cccc(-c4cccc(CNCc5cnn(-c6ccccc6)n5)c4)c3)nc2c1.O=C(O)C(F)(F)F
The Inhibition of the first is higher: 70% for the first, 28% for the second.

Compared with `O=C(/C=C/c1ccc(Cl)c(Cl)c1)NCCCCCN1CCC(NC(=O)Nc2ccc(Cl)cc2Cl)CC1`, `Cc1ccc2ncc(Cl)c(CCN3CCC(NCc4ccc5c(n4)NC(=O)CS5)CC3)c2n1.Cl` is lower in Inhibition: 33% for the first, 12% for the second.

Going from `COc1cc(NC(=O)c2ccc3oc4ccccc4c3c2)ccc1OCCN1CCCCC1.Cl` to `Cl.NC1CCN(CCc2ccc(NS(=O)(=O)c3ccc(-c4ccccc4)cc3)cc2)CC1`, the Inhibition rises from 11% to 19%.

Going from `O=C1OC2(CN1CC1CCN(Cc3ccc(O)c(Cl)c3)CC1)c1ccccc1-c1ccccc12` to `CN1CCCc2cc(NC(=O)c3cc(-c4ccc(Cl)cc4)cs3)ccc2C1.O=C(O)C(F)(F)F`, the Inhibition falls from 96% to 34%.

tested on: HepG2; assay: GSK_TCMDC: Percent inhibition of human HepG2 cell line. Test compounds present at 10uM.; assay type: functional

Going from `Cl.FC(F)(F)c1cc(CNCCCNc2nc3ccncc3[nH]2)ccc1Cl` to `O=C(/C=C/c1ccc(Cl)c(Cl)c1)NCCCCN1CCCN(C(=O)Nc2ccc(C(F)(F)F)cc2)CC1`, the Inhibition rises from 11% to 35%.

Going from `O=C(Oc1ccc(Cl)cc1C(=O)Nc1ccc([N+](=O)[O-])cc1Cl)c1ccccc1` to `O=C(Nc1cccnc1)c1cc(C(=O)Nc2cccnc2)cc([N+](=O)[O-])c1`, the Inhibition falls from 88% to 0%.

First: COc1cc(C(=O)Nc2ccc(-c3nc4ccccc4[nH]3)cc2)cc(OC)c1OC
Second: COc1ccc(-c2cc(C(=O)Nc3ccc(CCCN(C)Cc4ccc(OC)c(OC)c4)cc3)c3ccccc3n2)cc1
The Inhibition of the first is lower: 13% for the first, 40% for the second.

Going from `Cc1noc(C)c1-c1ccc2c(Nc3ccccc3C(C)(C)C)c(C(=O)NCc3ccc(C(F)(F)F)cc3)cnc2c1.Cl` to `CC(C)(C)c1cc2cc(Nc3ccnc4cc(-c5nccs5)ccc34)ccc2[nH]1.Cl`, the Inhibition falls from 30% to 5%.

First: CCc1cn2c3c(cc(C(=O)N[C@@H](Cc4cccc(Cl)c4)[C@H](O)CNC4CC4)cc13)N(C)S(=O)(=O)CC2.O=CO
Second: CCc1cc(OC)ccc1C1CCN(CCCCNC(=O)c2ccc(NC(=O)c3ccc(Cl)cc3)cc2)CC1.Cl
The Inhibition of the first is lower: 10% for the first, 23% for the second.

Compared with `O=C(Nc1cccnc1)c1cc(-c2cccnc2)nc2ccc(Br)cc12`, `Cl.O=C(Nc1cc(Cl)cc(Cl)c1)Nc1ccnc2ccccc12` is higher in Inhibition: 9% for the first, 15% for the second.

Going from `O=C(Nc1ccc(Cn2ncc(N3CCNCC3)c(Cl)c2=O)cc1)Nc1ccc(-c2ccccc2)cc1.O=C(O)C(F)(F)F` to `CC(=O)Nc1cc(C(=O)Nc2ccc(C3=NCCN3)cc2)ccc1C(=O)Nc1ccc(C2=NCCN2)cc1.Cl`, the Inhibition falls from 29% to 12%.

First: COc1cccc2c(Oc3ccccc3C)ccnc12
Second: COc1ccc(NC(=O)/C=C/c2ccccc2Cl)cc1OCCN1CCN(c2ccncc2)CC1
The Inhibition of the first is lower: 0% for the first, 7% for the second.

First: COc1ccc2ncc(F)c(CCN3CCC(NCc4cnc5c(c4)NC(=O)CS5)CC3)c2c1.Cl
Second: COc1ccc2ncc(C#N)c(CCN3CCC(NCc4cnc5c(c4)OCCO5)CC3)c2n1.Cl
The Inhibition of the first is higher: 16% for the first, 3% for the second.

First: CC(OC(=O)c1ccc(C(=O)NCC2CC2)cc1)C(C)(C)C (configuration not stated)
Second: CN1CC[C@@H](Oc2cc(NC(=O)Nc3ccccc3Br)ccc2Cl)C1
The Inhibition of the first is lower: 10% for the first, 26% for the second.

Work on `Cc1nc2ccccc2n1C1CC2CCC(C1)N2CCCC1(c2ccccc2)CCN(C(=O)OCc2ccccc2)CC1.O=CO` (configuration not stated) yielded an Inhibition of 46%.
